Shown are actives, neighbours in structure and some others; about 21% of the full set was active somewhere.
MRP-1 activ – activates MRP-1 | H69AR cells + doxorubicin, viability rescue, CellTiter-Glo | viability increase, % at 10 µM | 140,000 compounds, 0.61% hits | AID 799;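 active = viability gain under doxorubicin at or above a set limit, the compound median plus 3 SD, cut at about 4.7% in these data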;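 note: MRP-1 overexpressing cells given doxorubicin 25 µM after compound pretreatment; 18-22 h compound pretreatment then 72 h with doxorubicin before readout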
CYP2C19 inhib – human CYP2C19 inhibition. CYP2C19 Supersomes, luciferin-H EGE luminescence, 30 min. 96,000 compounds, 21% hits. inhibition, % at 5 µM. AID 778. P33261;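 active = CYP2C19 inhibition above a set limit at 5 µM in the primary screen, cut at about 50% in these data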
Target sequence (P33261 whole entry, looked up): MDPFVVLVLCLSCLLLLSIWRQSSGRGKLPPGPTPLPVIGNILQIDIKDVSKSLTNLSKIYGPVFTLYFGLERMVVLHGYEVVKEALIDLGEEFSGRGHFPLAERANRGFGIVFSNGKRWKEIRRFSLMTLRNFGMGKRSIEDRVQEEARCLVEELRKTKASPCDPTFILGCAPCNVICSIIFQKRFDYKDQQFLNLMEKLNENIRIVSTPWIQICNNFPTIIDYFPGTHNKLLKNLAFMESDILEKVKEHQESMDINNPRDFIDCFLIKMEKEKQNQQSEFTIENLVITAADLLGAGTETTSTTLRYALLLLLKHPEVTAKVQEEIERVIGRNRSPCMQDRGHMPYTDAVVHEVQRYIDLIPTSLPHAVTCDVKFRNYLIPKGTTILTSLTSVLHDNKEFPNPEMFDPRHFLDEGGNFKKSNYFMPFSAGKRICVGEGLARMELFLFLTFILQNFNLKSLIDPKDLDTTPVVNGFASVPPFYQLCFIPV
CYP2C9 inhib – blocks human cytochrome P450 2C9; 96,000 compounds, 20% hits; CYP2C9 Supersomes, luciferin-H conversion, luminescence; P11712; AID 777; inhibition, % at 5 µM;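 active = blocking of liver enzyme CYP2C9 beyond about 50% at 5 µM, limit read from the data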
CYP2C9 activ – increases human cytochrome P450 2C9 activity | 96,000 compounds, 1.4% hits | recombinant CYP2C9, luciferin-H conversion, luminescence; hits give high values; factor 1 = untreated enzyme, 0 = blocked | P11712 | activation factor at 5 µM;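 active = activation factor of 2 or more for CYP2C9 at a 5 µM dose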
CYP2C19 act – increases human CYP2C19 enzyme activity; P33261; recombinant CYP2C19, luciferin-H EGE luminescence; hits give high values; 0 = fully inhibited enzyme, 1 = untreated enzyme; activation factor at 5 µM; 96,000 tested, under 10 active; AID 1025;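 active = activation factor of at least 2 at 5 µM in the primary screen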
MRP resist rev – reverses drug resistance mediated by MRP. H69AR cells + 2 uM doxorubicin, CellTiter-Glo, 72 h. 85,000 compounds, 0.04% hits. differential viability (reversal), % at 10 µM;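 active = viability drop by adding the cancer drug above about 55%, with treated viability meeting a 40% cutoff, limit read from the data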;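 note: larger differential means the compound sensitizes cells more to doxorubicin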
Hits are given with their value; . = inactive; / = no result shown.

SMILES	MRP-1 activ	CYP2C19 inhib	CYP2C9 inhib	CYP2C9 activ	CYP2C19 act	MRP resist rev
O=C(NCc1cccs1)c1cccc(N2CCCC2=O)c1	.	57.3	54.5	.	.	.
CN(C)S(=O)(=O)N1CCN(c2cc(Cl)ccc2Cl)CC1	.	91	68	.	.	.
Cc1ccc(OCCN2CCN(c3ncnc4sc(C)c(C)c34)CC2)cc1	.	86	89	.	.	.
C=CCn1c(SCC(=O)N2CCN(c3ccccc3)CC2)nnc1-c1ccco1	.	.	.	.	.	.
CCCn1c(/C=C/c2ccccc2)nc2ccccc21	.	51	.	.	.	/
CCCCc1nc2ccccc2n2cc3c(=O)n(C)c(=O)n(C)c3c12	/	/	/	/	/	.
Cc1nc(CCNC(=O)c2cccs2)cs1	.	/	/	/	/	.
Cn1c(=O)[nH]c(=O)c2[nH]c(CN3CCN(Cc4ccccc4)CC3)nc21	/	/	/	/	/	.
CCC(Sc1nc2c(c(=O)n1CC)SC(C)C2)C(=O)OC (stereo unspecified)	.	.	56	.	.	.
COc1ccc(NC(=S)NC(NC(=O)c2cccc3ccccc23)C(Cl)(Cl)Cl)c([N+](=O)[O-])c1 (stereo unspecified)	.	.	83.3	.	.	.
COc1cccc(-n2c(C)c(C(C)=O)c(C(C)=O)c2C)c1	.	77	78	.	.	.
O=C(O)CCC(=O)N1CCc2cc(S(=O)(=O)N(CCc3ccccc3)Cc3ccccc3)ccc21	.	.	.	.	.	.
CCOC(=O)c1c(NC(=O)CN2C(=O)NC(C)(c3ccc(Cl)cc3)C2=O)sc(C(=O)NC)c1C (stereo unspecified)	.	/	/	/	/	/
CCCCN=C1NN=C(c2cc3ccccc3o2)CS1	.	/	/	/	/	/
COCCNC(=O)C(C)OC(=O)c1cc2sccc2n1C (stereo unspecified)	.	.	.	.	.	.
N#CC1=C(N)S[C@H](C(=O)C23CC4CC(CC(C4)C2)C3)[C@H]1c1ccncc1	.	66	.	.	.	.
CCN(CC)C(=O)COC(=O)c1cc(-c2ccc(OC)cc2)nc2ccccc12	.	91	98	.	.	.
Clc1ccc(Cc2noc(-c3cccs3)n2)cc1	.	.	.	.	.	.
COC(=O)CSc1nnnn1-c1ccccc1	.	55.6	.	.	.	.
CCCNC(=O)C1CNc2ccccc2O1 (stereo unspecified)	.	.	.	.	.	.
NS(=O)(=O)c1ccc(NC(=O)Cn2ncc3c2-c2ccccc2OC3)cc1	.	.	.	.	.	/
Cc1nn(Cc2ccc(Cl)cc2Cl)c(C)c1NC(=O)c1ccc(COc2cc(Cl)ccc2Cl)o1	5.6	.	.	.	.	/
CC1CCN(c2c([N+](=O)[O-])nn(-c3ccc4c(c3)OCCO4)[n+]2[O-])CC1	.	.	.	.	.	.
COc1cccc(C(c2sc3nc(C)nn3c2O)N2CCN(c3ccccc3F)CC2)c1 (stereo unspecified)	.	/	/	/	/	.
O=C(COc1ccc(Cl)cc1)Nc1ccc(Cc2ccncc2)cc1	.	/	/	/	/	/
SMILES	MRP-1 activ	CYP2C19 inhib	CYP2C9 inhib	CYP2C9 activ	CYP2C19 act	MRP resist rev
CC(C)CCNC(=O)C(c1ccc(O)cc1)N(Cc1cccs1)C(=O)C1COc2ccccc2O1 (stereo unspecified)	.	/	/	/	/	/
COc1ccc(C(=O)/C=C/c2ccccc2C(F)(F)F)cc1	.	.	.	.	.	/
S=C(c1ccc(-c2ccc(Cl)cc2)o1)N1CCCCC1	.	92	80	.	.	/
O=[N+]([O-])c1ccccc1/C=N/Nc1nnc(-c2ccccc2)c(-c2ccccc2)n1	.	/	/	/	/	/
COc1ccc(-n2c(Cc3cccn3C)nnc2SCC(=O)Nc2ccccc2C)cc1	.	.	.	.	.	.
COc1ccc(C)cc1S(=O)(=O)N(CC(=O)N1CCCC1)c1ccccc1	.	.	89.3	.	.	.
COc1ccc(CSc2nnnn2-c2ccccc2)cc1	.	96.4	88.6	.	.	.
O=S(=O)(N/N=C\C=C\c1ccccc1)c1ccc(Cl)cc1	.	.	95.8	.	.	/
COc1ccc(Cn2c(CCC(=O)Nc3ccc(CC#N)cc3)nc3cccnc32)cc1	.	.	.	.	.	.
Cc1csc(SCC(=O)c2cc(C)n(Cc3cccs3)c2C)n1	.	84	50	.	.	.
CC(C)C(C)NC(=O)COc1ccc(-c2ccccc2)cc1 (stereo unspecified)	.	.	87	.	.	.
CCOc1ccc(C(=O)N/N=C(\c2ccccc2)c2ccccn2)cc1	.	.	.	.	.	/
CCC(=O)N=c1sc2c(C)cc(C)cc2n1CC(=O)OC	.	.	.	.	.	.
COc1ccc2nc(SCC(=O)N3CCN(c4ccc(F)cc4)CC3)c(C#N)cc2c1	.	/	/	/	/	.
Cc1cc(Cl)ccc1OCCCC(=O)NCCN1C(=O)S/C(=C\c2cccnc2)C1=O	.	/	/	/	/	/
CN(Cc1ccccc1)Cc1nc2c(c(=O)n(C)c(=O)n2C)n1Cc1ccccc1Cl	.	.	81	.	.	.
CC(C)(C)/C(O)=C(/C#N)c1nc2ccccc2[nH]1	.	.	64	.	.	.
COc1ccc(-n2nc(C(=O)NCc3ccco3)c3c4ccccc4n(C)c3c2=O)cc1Cl	.	.	.	.	.	.
Cc1c(C(=O)Nc2nccs2)sc2nc(-c3cccs3)cc(C(F)(F)F)c12	.	.	.	.	.	.
O=C(c1ccccc1Oc1nnnn1-c1ccccc1)N1CCOCC1	.	.	.	.	.	.
CC1CCc2c(sc3nc(CN4CCOCC4)nc(NS(=O)(=O)c4cccc([N+](=O)[O-])c4)c23)C1 (stereo unspecified)	.	.	84.1	.	.	/
COc1ccccc1CNC(=O)CCSCc1cccc(Cl)c1	.	/	/	/	/	/
COc1cc(C(C)=O)ccc1OCC(=O)c1cc(C)n(C2CC2)c1C	.	58.0	.	.	.	.
CN(C(=O)CSc1nc(-c2ccc(F)cc2)cs1)C1CCS(=O)(=O)C1 (stereo unspecified)	.	.	.	3.6	.	.
C/C(=N\NC(=O)C(NC(=O)c1ccccc1)C(C)C)c1ccccc1 (stereo unspecified)	.	.	.	.	.	/
SMILES	MRP-1 activ	CYP2C19 inhib	CYP2C9 inhib	CYP2C9 activ	CYP2C19 act	MRP resist rev
CCOC(=O)C(Cc1ccccc1)C(=O)Nc1ccc(NC(=O)C(Cc2ccccc2)C(=O)OCC)cc1 (stereo unspecified)	.	/	/	/	/	/
CCOC(=O)C1CCCN(C/C(O)=C(\C#N)c2nc(-c3ccccc3)cs2)C1 (stereo unspecified)	.	.	.	.	.	.
Cc1nn(Cc2ccccc2)c(C)c1C(=O)OCC(=O)c1cc(C)n(C2CC2)c1C	.	.	.	.	.	.
CCC(=O)Nc1ccc(NC(=O)CSc2nnc(C(C)C)n2C)cc1	.	.	.	.	.	.
O=C(Nc1ccccc1Cl)c1ccccc1Oc1ccc(C(F)(F)F)cc1[N+](=O)[O-]	.	73	88	.	.	/
COc1ccc(OC)c(Nc2nc(-c3sc(C)nc3C)cs2)c1	.	85	80	.	.	.
O=C(c1nc2nc(-c3cccs3)cc(C(F)(F)F)n2n1)N1CCN(Cc2ccccc2)CC1	.	/	/	/	/	.
CCCC(=O)N=C1SC2CS(=O)(=O)CC2N1c1ccc(CC)cc1 (stereo unspecified)	.	.	.	.	.	.
CCOC(=O)c1ccccc1NC(=O)CSc1nnc(Cc2cccn2C)n1-c1ccc(C)cc1	.	56	89	.	.	.
CCN(CC)S(=O)(=O)c1cccc2cc(C(=O)O)c(O)cc12	.	.	71	.	.	.

Assay outcomes from PubChem.
